Shown are actives, neighbours in structure and some others; about 2.3% of the full set was active somewhere.
CHO-K1 Ca antag: M1 antagonist counterscreen hit in parental CHO-K1 cells; inhibition, % at 3 µM; ATP-induced calcium, Fluo-8 fluorescence; hit rate 0.6% among 360,000;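 active = inhibition above a per-plate cutoff, the plate's mean sample inhibition plus 3 SD, cut at about 24% in these data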;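 also: 0% = DMSO plus EC80 ATP and 100% = DMSO alone without ATP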
CHRM1 antagonist: human M1 muscarinic receptor antagonists, primary screen, CHO-K1 cells, Fluo-8 calcium fluorescence, 1536-well. Muscarinic acetylcholine receptor M1 (Homo sapiens), P11229. inhibition, % at 3 µM. CHO-K1 hM1, ACh EC80 antagonist. hit rate 1.3% among 360,000;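 active = percent inhibition above its own plate's cutoff, namely the mean of that plate's compound wells plus 3 SD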;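 also: peak over basal fluorescence ratio during 140 s after agonist addition; 0% = ACh EC80 plus DMSO and 100% = DMSO alone without agonist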
Target sequence (P11229 whole entry, looked up): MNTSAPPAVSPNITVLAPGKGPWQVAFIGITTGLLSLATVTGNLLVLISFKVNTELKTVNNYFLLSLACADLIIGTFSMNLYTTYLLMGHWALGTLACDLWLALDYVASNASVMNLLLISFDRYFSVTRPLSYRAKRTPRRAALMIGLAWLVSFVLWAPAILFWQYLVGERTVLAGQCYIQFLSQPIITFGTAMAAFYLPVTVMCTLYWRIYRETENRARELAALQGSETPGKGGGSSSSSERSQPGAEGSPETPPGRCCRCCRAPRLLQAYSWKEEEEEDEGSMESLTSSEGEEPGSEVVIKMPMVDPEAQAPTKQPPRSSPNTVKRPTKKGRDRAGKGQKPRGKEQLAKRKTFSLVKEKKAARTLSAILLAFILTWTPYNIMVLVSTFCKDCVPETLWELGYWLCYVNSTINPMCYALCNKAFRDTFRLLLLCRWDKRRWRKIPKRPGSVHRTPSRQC
M1 PAM parental: nonselective calcium activators in parental CHO-K1 cells, primary screen, counter-screen for M1 PAM project, cell-based, Fluo-8 calcium fluorescence, full deck, 1536-well; ATP EC20; 0% at ATP EC20, 100% at ATP max; activation, % at 3 µM; hit rate 0.02% among 360,000;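 active = activation above the run cutoff, the mean activation of all test compounds plus 3 SD, cut at about 40% in these data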;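 also: peak over basal fluorescence ratio in a 140 s read after ATP addition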
CHRM1 PAM: human M1 muscarinic receptor positive allosteric modulators, primary screen, CHO-K1 cells, Fluo-8 calcium fluorescence, 1536-well; activation, % at 3 µM; CHO-K1 hM1, ACh EC20; 0% = ACh EC20, 100% = maximal ACh; hit rate 0.088% among 360,000; in the data active = activation above about 19%, passing the limit was not always enough
CHO-K1 Ca ag: counter-screen for M1 agonists: effect in parental CHO-K1 cells. Fluo-8 calcium fluorescence; scaled to maximal ATP response, vehicle zero. AID 602248, 2012. activation, % at 3 µM. hit rate 0.48% among 360,000; in the data active = activation above about 15%;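 also: untransfected CHO-K1 host cells lacking M1 receptor as counterscreen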
CHRM1 agonist: human M1 muscarinic receptor agonists, primary screen, Fluo-8 calcium fluorescence, CHO-K1 cells, HTS. hit rate 0.33% among 360,000. CHO-K1 hM1, agonist mode; 0% DMSO, 100% acetylcholine EC100. activation, % at 3 µM. Muscarinic acetylcholine receptor M1 (Homo sapiens), P11229;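 active = activation above the run's mean compound activation plus 3 SD, cut at about 16% in these data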;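 also: peak over basal fluorescence ratio within a 140 s kinetic read after compound addition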
An asterisk follows results filed as active; . = not tested or not shown; ! = a repeat was not active.

SMILES	CHO-K1 Ca antag	CHRM1 antagonist	M1 PAM parental	CHRM1 PAM	CHO-K1 Ca ag	CHRM1 agonist
FC(F)(F)c1nc2nc(Cl)c(Cl)nc2[nH]1	-6	-15	7	4	-1	0
CCC1CCCCN1CCCNC(=O)CC1Oc2ccccc2NC1=O (centres undefined)	3	17	0	-9	0	-13
CCOC(=O)N1CCC(N2CCCC(C(=O)c3cccc(OC)c3)C2)CC1 (centres undefined)	-5	54*	0	-21	1	-7
CC(C)Cn1c(-c2csc3c2CCCC3)n[nH]c1=S	15	44*	-15	-34	0	-15
CCOc1cc(OCC)cc(C(=O)NCCN2CCC(n3c(=O)[nH]c4ccccc43)CC2)c1	12	.	-5	.	1	.
CCOc1cccc(C(=O)NC(=S)Nc2ccc(N3CCN(CC)CC3)cc2)c1	0	81*	23	-35	2	-16
COc1ccccc1C(CNC(=O)c1ccc(NS(=O)(=O)c2ccc(F)c(C)c2)cc1)N(C)C (centres undefined)	-13	21	10	-9	1	28*
COc1cccc(N2CCN(C(=O)c3cccc(NC4=NC5CS(=O)(=O)CC5S4)c3)CC2)c1 (centres undefined)	24*	-6	-6	-3	5	-2
COc1ccc(C2C(C#N)=C(SCC(=O)Nc3ccc(C)cc3)NC3=C2C(=O)CC(C)(C)C3)cc1 (centres undefined)	-4	85*	0	-15	0	21*
COc1ccc(C2C(C(=O)N3CCCC3)c3cc(OC)c(OC)cc3C(=O)N2C)cc1 (centres undefined)	26*	-3	-8	2	0	0
CCOC(=O)C1CCN(S(=O)(=O)c2ccc(Cl)nc2)CC1	-5	28*	-8	-9	1	-4
COc1ccc(NC(=O)C(C)Oc2ccc(/C(C)=N\O)cc2)cc1 (centres undefined)	-10	1	-1	-3	6	17*
CCN1/C(=C/C(C)=C/c2sc3ccccc3[n+]2CC)Sc2ccccc21	34*	48*	-8	-24	20*!	11
O=C(Nc1ccc(Oc2ccccc2)cc1)c1csc([C@H]2C[C@H](O)[C@@H](CO)O2)n1	1	32*	-5	-16	14	3
Cc1c(C(=O)NNC(=O)c2ccccc2O)oc2ccccc12	26*	-2	-14	0	0	-1
O=C(Cn1nc(C(=O)O)c2ccccc2c1=O)Nc1cccc(S(=O)(=O)N2CCCCC2)c1	-4	24*	-13	-15	4	-1
O=C(c1ccc2c(c1)OCO2)C1CCCN(Cc2cc(F)ccc2-n2cccn2)C1 (centres undefined)	-13	-9	10	7	0	-8
CC1(C(=O)NS(=O)(=O)c2ccccc2Cl)CCN1C(=O)C1(c2ccc(Cl)cc2)CC1 (centres undefined)	-7	-4	12	2	0	1
CCCCN(C(=O)C1CCC1)c1c(N)n(CCC)c(=O)[nH]c1=O	-9	3	-8	0	0	-2
COC(=O)c1ccccc1NC(=O)C1CCN(c2ncnc3c2nc2n3CCCCC2)CC1	-3	-9	-5	14	0	-2
COCCNC(=S)N(CCO)Cc1cc2cc3c(cc2[nH]c1=O)OCO3	-5	3	11	2	1	-5
CN(C)S(=O)(=O)N1CCN(c2ccccc2)CC1	-14	-35	-11	30*	0	8
CC#CC[N+](C)(C)CCCCCCCCCCCC	-8	41*	16	-27	1	-10
CCCCOc1ccccc1NC(=O)c1scc2c1OCCO2	-24	0	53*	-1	2	-5
COC(=O)c1ccc(OC(=O)CCN2c3ccccc3Sc3ccccc32)cc1	1	7	15	-6	1	-4
SMILES	CHO-K1 Ca antag	CHRM1 antagonist	M1 PAM parental	CHRM1 PAM	CHO-K1 Ca ag	CHRM1 agonist
CN1CCN(C(=O)c2ccccc2NC(=O)c2ccccc2Br)CC1	-3	-11	-10	8	1	-1
O=C(COc1ccc(-c2ccccc2)cc1)Nc1cccnc1	15	39*	-11	-14	18*	2
CCc1nc2ccc(C(=O)Nc3ccc(C(=O)N(C)C)cc3)cn2c1N(C)CCCc1ccccc1	0	39*	5	-24	1	-9
O=C(c1nc2ccccn2c1CNCCCn1cccn1)N1CCCC1	-14	-12	11	3	3	-4
CCn1c(C)c(C(C)=O)c(N2CCN(c3ccccc3)CC2)nc1=S	-6	10	8	-15	1	-4
CC(=O)C1=C(c2ccccc2)NC(=S)NC1c1cc(Cl)c(OC(C)C)c(Cl)c1 (centres undefined)	10	0	22	4	24*	-1
COC(=O)c1ccc(/C=N\NC(=O)CC(=O)NCCc2ccccc2)cc1	15	-2	2	7	17*	-7
CCN(CC)S(=O)(=O)c1cccc(C(=O)NCC(c2ccccc2)N(C)C)c1 (centres undefined)	-8	55*	-8	-36	0	-15
COc1ccccc1N1CCN(C(=O)NCc2cccc(C(F)(F)F)c2)CC1	1	-5	-1	6	10	5
CCOC(=O)C1=CCN(S(=O)(=O)c2ccccc2C)C1c1ccccc1 (centres undefined)	26*	-1	-7	7	1	-10
O=C(c1ccco1)N1CCN(C(c2ccccc2Cl)c2nnnn2Cc2cccs2)CC1 (centres undefined)	14	10	6	-12	5	0
Cc1cccc(C)c1NC(=O)C1c2ccccc2OCC(=O)N1Cc1ccco1 (centres undefined)	-9	.	5	.	0	.
COc1ccccc1N1CCN(CC(=O)Nc2ccccc2C(=O)NCCc2ccccc2)CC1	6	29*	19	-8	4	-1
CCOC(=O)N1CCN(C(=O)c2ccc(N(Cc3ccccc3Cl)S(C)(=O)=O)cc2)CC1	4	-5	7	32*	0	3
CCN(CC)CCC(=O)N1c2ccccc2Sc2ccc(NC(=O)OC)cc21	-6	23	0	-26	0	-9
Clc1ccc(-c2noc(CN3CCCC3)n2)cc1	-10	-3	25	-3	1	-4
OC(C#CCN1CCOCC1)(c1ccccc1)C1CC1 (centres undefined)	-5	-11	14	9	1	-3
CN(C)c1cc[n+](CC(=O)c2ccc(-c3ccccc3)cc2)cc1	23	42*	-11	-30	-1	-11
c1cnc(N2CC[N+]3(CCCC3)CC2)nc1	-3	33*	13	-23	0	-6
